“And” between values parts separate entries of the source, which are not always exact repeats. Equal values may be shown once. The source made the active and inactive calls. Rule for the calls: active = hit-call score of the fitted dose curve at least 0.9, where 1 is the maximum; inactive = score below 0.9.
How the values were obtained:
[1] = ATG_M_61_CIS: Attagene CIS-FACTORIAL HepG2 Assay for M61 Transcription Factor (Internal Marker) (AID 2282937); details: HepG2 Attagene CIS-FACTORIAL M61 internal marker reporter; actives raise or lower the signal
Procedure, shortened: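 Readout is reporter mRNA by RT-PCR, fluorescent primer extension and capillary electrophoresis, with gain or loss fitted relative to DMSO. Transfected HepG2 cells carrying endogenous-TF-driven cis reporters were exposed to chemicals for 24 hours.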

[2] = ATG_EGR_CIS: Attagene CIS-FACTORIAL HepG2 Assay for human Early Growth Response 1 (EGR1) (AID 2282938); details: HepG2 Attagene CIS-FACTORIAL EGR reporter mRNA; actives raise or lower the signal
Procedure, shortened: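 After 24 h compound exposure, RNA from reporter-transfected HepG2 cells was reverse-transcribed, PCR-amplified, fluorescently labelled and resolved by capillary electrophoresis. EGR1 reporter transcript changes, up or down, were fitted against DMSO, reflecting endogenous transcription-factor activity.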

[3] = ATG_M_19_CIS: Attagene CIS-FACTORIAL HepG2 Assay for M19 Transcription Factor (Internal Marker) (AID 2282939); details: HepG2 Attagene CIS-FACTORIAL M19 internal marker reporter; actives raise or lower the signal
Procedure, shortened: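 Signals come from fluorescence of labelled reporter-specific PCR fragments resolved by capillary electrophoresis, following 24 h treatment of HepG2 cells transfected with cis-promoter reporter units; activity was fitted in both directions relative to DMSO.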

[4] = ATG_ERE_CIS: Attagene CIS-FACTORIAL HepG2 Assay for Estrogen Response Element (ERE) (AID 2282940); details: HepG2 ERE cis-reporter, Attagene RNA transcript; actives raise or lower the signal
Procedure, shortened: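 Fluorescence of capillary-separated, FAM-labelled reporter cDNA fragments indicates reporter mRNA levels in HepG2 cells exposed to chemicals for 24 h. Transient transfection with cis-regulated units; data fitted in both directions against DMSO.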

[5] = ATG_Ets_CIS: Attagene CIS-FACTORIAL HepG2 Assay for human Erythroblast Transformation Specific (ETS) (AID 2282941); details: HepG2 ETS cis-reporter transcription, actives raise or lower the signal
Procedure, shortened: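 RT-PCR/capillary electrophoresis fluorescence read-out of reporter mRNA; HepG2 transient multi-reporter transfection; 24 h compound exposure; gain or loss of signal fitted bidirectionally relative to DMSO.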

[6] = molecular target: Hepatocyte nuclear factor 3-beta (Homo sapiens) (UniProt Q9Y261); assay: ATG_FoxA2_CIS: Attagene CIS-FACTORIAL HepG2 Assay for human Forkhead box A2 (FOXA2) (AID 2282942); details: HepG2 cis-reporter transcription factor activity, 24 h; actives raise or lower the signal
Procedure, shortened: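 Endogenous transcription factor activity is captured via cis-element-driven reporter transcripts in transfected HepG2. Total RNA taken at 24 h post-dosing; labelled RT-PCR products resolved by capillary electrophoresis. Gain or loss fitted versus DMSO.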

[7] = ATG_FoxO_CIS: Attagene CIS-FACTORIAL HepG2 Assay for human Forkhead box O (FoxO) (AID 2282943); details: HepG2 Attagene cis-reporter, FoxO element, mRNA; actives raise or lower the signal
Procedure, shortened: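 HepG2 cells transiently transfected with cis-element-driven reporter units report endogenous FoxO activity. After 24 h chemical exposure, reporter mRNA quantified by RT-PCR, fluorescent labeling, HpaI digestion and capillary electrophoresis; bidirectional fit versus DMSO.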

[8] = ATG_GATA_CIS: Attagene CIS-FACTORIAL HepG2 Assay for human GATA Binding Protein (AID 2282944); details: HepG2 GATA cis-element reporter, Attagene multiplex mRNA; actives raise or lower the signal
Procedure, shortened: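 After transfecting HepG2 cells with multiple cis-regulated reporter units, chemicals are dosed for 24 h; isolated RNA undergoes RT-PCR and fluorescent labeling before capillary electrophoresis, with activity expressed against DMSO.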

[9] = ATG_GLI_CIS: Attagene CIS-FACTORIAL HepG2 Assay for human Zinc Finger Protein GLI1 (AID 2282945); details: HepG2, Attagene cis-factorial reporter mRNA, GLI element; actives raise or lower the signal
Procedure, shortened: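 Transiently transfected HepG2 cells report endogenous transcription factor activity via cis-element-driven reporter units. After 24 h compound exposure, reporter mRNA was measured by RT-PCR with capillary electrophoresis; bidirectional fitting against DMSO baseline.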

[10] = molecular target: Bile acid receptor (Homo sapiens) (UniProt Q96RI1); assay: ATG_IR1_CIS: Attagene CIS-FACTORIAL HepG2 Assay for human Nuclear Receptor Subfamily 1 Group H Member 4 (NR1H4), IR1 submotif (AID 2282946); details: IR1 reporter transcription, actives raise or lower the signal
Procedure, shortened: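 Fluorescence of capillary-separated, HpaI-digested RT-PCR reporter products gave IR1-element mRNA induction in HepG2 cells 24 h after dosing. Endogenous transcription factors drove the cis-regulated reporters; activity was fitted bidirectionally against DMSO.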

Measured: AC50

Sequence of Hepatocyte nuclear factor 3-beta (Homo sapiens) (Q9Y261 whole entry, looked up): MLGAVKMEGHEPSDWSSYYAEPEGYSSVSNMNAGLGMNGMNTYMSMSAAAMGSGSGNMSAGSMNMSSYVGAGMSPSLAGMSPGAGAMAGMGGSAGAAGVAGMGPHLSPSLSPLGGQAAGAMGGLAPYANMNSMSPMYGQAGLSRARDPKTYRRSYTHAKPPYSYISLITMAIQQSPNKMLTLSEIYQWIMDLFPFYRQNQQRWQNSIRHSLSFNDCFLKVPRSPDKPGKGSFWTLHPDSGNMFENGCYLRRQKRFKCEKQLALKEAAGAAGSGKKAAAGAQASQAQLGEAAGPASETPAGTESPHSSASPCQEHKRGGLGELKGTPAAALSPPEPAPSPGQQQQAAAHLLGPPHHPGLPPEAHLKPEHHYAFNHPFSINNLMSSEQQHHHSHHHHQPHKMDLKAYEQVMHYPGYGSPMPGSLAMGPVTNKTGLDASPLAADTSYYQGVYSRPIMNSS
Sequence of Bile acid receptor (Homo sapiens) (Q96RI1 whole entry, looked up): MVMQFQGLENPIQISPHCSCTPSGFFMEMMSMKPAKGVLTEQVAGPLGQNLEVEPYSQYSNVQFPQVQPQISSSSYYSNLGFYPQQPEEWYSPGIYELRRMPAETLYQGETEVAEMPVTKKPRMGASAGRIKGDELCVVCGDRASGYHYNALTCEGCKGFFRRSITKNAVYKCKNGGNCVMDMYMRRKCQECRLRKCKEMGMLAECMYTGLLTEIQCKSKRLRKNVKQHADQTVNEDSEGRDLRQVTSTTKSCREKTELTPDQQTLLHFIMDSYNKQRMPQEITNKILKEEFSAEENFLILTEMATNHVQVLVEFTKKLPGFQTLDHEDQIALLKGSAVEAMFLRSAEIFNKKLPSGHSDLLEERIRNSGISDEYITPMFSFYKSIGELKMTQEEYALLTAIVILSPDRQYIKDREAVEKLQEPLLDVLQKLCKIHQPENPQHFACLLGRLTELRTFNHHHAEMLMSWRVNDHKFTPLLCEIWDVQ

CC1(C)CN=C(NN=C(/C=C/c2ccc(C(F)(F)F)cc2)/C=C/c2ccc(C(F)(F)F)cc2)NC1
active: [4] 0.303 µM | [6] 11.1 µM | [10] 6.99 µM
inactive: all other assays above

CCOP(=S)(OCC)SCSc1ccc(Cl)cc1
active: [4] 4.21 µM
not listed: [7]
inactive: all other assays above

Cc1ccc(O)cc1C
active: [4] 160 µM
not listed: [7] | [10]
inactive: all other assays above

O=P1(N(CCCl)CCCl)NCCCO1 (configuration not stated)
active: [4] 3.3 µM
inactive: all other assays above

CCCCC(CC)COP(=O)(Oc1ccccc1)Oc1ccccc1 (configuration not stated)
active: [2] 57.6 µM | [4] 6.77 µM | [9] 100 µM | [10] 25.6 µM
inactive: all other assays above

CC(C)(C)c1ccc(O)cc1
active: [4] 3.14 µM
not listed: [10]
inactive: all other assays above

COC(=O)C(F)(F)C(F)(F)OC(F)(C(F)(F)F)C(F)(F)OC(F)=C(F)F (configuration not stated)
active: [4] 303 nM and 563 nM and 514 nM
inactive: all other assays above

CCCCC(CC)COC(=O)c1c(Br)c(Br)c(Br)c(Br)c1C(=O)OCC(CC)CCCC (configuration not stated)
inactive: all assays above

c1ccc2c(c1)sc1ccccc12
active: [4] 125 µM
not listed: [8]
inactive: all other assays above

CC(C)CBr
inactive: all assays above

ClC(Cl)=C(c1ccc(Cl)cc1)c1ccccc1Cl
active: [4] 4.18 µM | [5] 174 µM | [7] 160 µM | [10] 43.7 µM
not listed: [8]
inactive: all other assays above

Oc1ccccc1Br
inactive: all assays above

CCCCN(CCCC)SN(C)C(=O)Oc1cccc2c1OC(C)(C)C2
active: [4] 14.7 µM
not listed: [10]
inactive: all other assays above

O=P(Oc1ccccc1)(Oc1ccccc1)Oc1ccccc1
active: [2] 33.4 µM | [4] 9.81 µM | [9] 53.3 µM | [10] 26.6 µM
inactive: all other assays above

COC(N)=O
inactive: all assays above

ClC1=C(Cl)C2(Cl)C3C(Cl)C(Cl)CC3C1(Cl)C2(Cl)Cl (configuration not stated)
active: [2] 25.2 µM | [4] 11.2 µM | [10] 17.1 µM
not listed: [8]
inactive: all other assays above

c1cc2c3c(cccc3c1)CC2
not listed: [7] | [10]
inactive: all other assays above

CCOP(=S)(Oc1ccc([N+](=O)[O-])cc1)c1ccccc1 (configuration not stated)
active: [4] 3.35 µM
not listed: [10]
inactive: all other assays above

CCCCOCC1CO1 (configuration not stated)
inactive: all assays above

CCOC(=O)c1ccccc1C(=O)OCC
not listed: [10]
inactive: all other assays above

CCOc1ccc(C(C)(C)COCc2cccc(Oc3ccccc3)c2)cc1
not listed: [8]
inactive: all other assays above

CC1=C(C(=O)Nc2ccccc2)S(=O)(=O)CCO1
active: [2] 10.7 µM | [10] 58.6 µM
not listed: [8]
inactive: all other assays above

O=C(O)CF
not listed: [8] | [10]
inactive: all other assays above

COCCOCCO
not listed: [10]
inactive: all other assays above

O=C(O)C1C(C(=O)O)C2(Cl)C(Cl)=C(Cl)C1(Cl)C2(Cl)Cl (configuration not stated)
not listed: [8]
inactive: all other assays above
